Compounds with a hit are over-represented: about 1.7% of the library has one in this group of screens.
Vif imaging: blocks HIV Vif function; 0.35% of 340,000 active; HEK293T cells, Vif self-association by quenched fluorescence, imaging, 24 h; inhibition, % at 7.49 µM; AID 602346; in the data active = inhibition above about 50%, passing the limit was not always enough
CFTR F508del cor: CFTR F508del correction in bronchial cells; activity (quench increase), % at 7.58 µM; CFBE cells, YFP halide quenching; stimulated with forskolin plus potentiator P3; % fluorescence drop versus neutral controls; 0.36% of 350,000 active;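 active = mean added fluorescence quench of at least 8% versus neutral control, with both replicates also reaching 8%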;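 note: cells transiently co-express mutant CFTR-F508del with the halide-sensitive YFP; corrector assay measuring rescue of mutant channel to the surface after 24 h compound exposure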
FGF22 binding-1: binders of recombinant human FGF22 by thermal shift; Q9HCT0; SYPRO orange fluorescence; percent of sucrose octasulfate shift, DMSO zero; activity (Tm shift, normalised), % at 9.99 µM; 1.5% of 340,000 active; AID 651658;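 active = mean Tm shift, scaled 0 neutral to 100 positive control, at about 1.3% or above, every replicate too, limit read from the data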
Target sequence (Q9HCT0 whole entry, looked up): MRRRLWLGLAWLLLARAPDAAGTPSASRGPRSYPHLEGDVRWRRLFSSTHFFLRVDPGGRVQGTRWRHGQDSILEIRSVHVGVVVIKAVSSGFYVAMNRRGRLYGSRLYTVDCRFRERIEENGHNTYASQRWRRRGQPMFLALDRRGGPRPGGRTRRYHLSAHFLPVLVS
FGF22 binding-2: binds human FGF22 shifting its melting temperature; thermal shift activity, °C (ΔTm) at 38 µM; shares compounds with FGF22 binding-1; 2% of 1,000 active; recombinant FGF22 thermal shift, SYPRO orange fluorescence;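 active = fitted rise in melting shift crosses a set limit at or below the top valid dose tested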
SYPRO no-protein: shows thermal shift signal without protein, FGF22 counter-screen | 2% of 1,000 active | AC50, µM (series often up to 38 µM) | shares compounds with FGF22 binding-1 | compound-only SYPRO orange thermal shift counter-screen, no protein | AID 743019;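 active = rising signal whose fitted curve reaches the 0.54 level within the top valid dose, showing a melting point, actives reach about 13 µM in these data; inactive = the rest, including activity in the opposite direction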; note: value is where the raw curve crosses a fixed level and not half-maximal
Large screens that a line does not name were inactive (follow-up assays come after a bar, where shown); ! = a repeat was not active.

CC(=O)N1[C@@H](CO)[C@@H]2c3ccccc3N(C(=O)c3ccc(F)cc3)C[C@@H]21	FGF22 binding-1 1.8 (no result: Vif imaging) | FGF22 binding-2 inactive | SYPRO no-protein inactive
CC(C)NC(=O)N(C)C[C@H]1Oc2c(NC(=O)Nc3cccc4ccccc34)cccc2C(=O)N([C@H](C)CO)C[C@@H]1C	none (no result: Vif imaging)
O=C(C1CC1)N1CC[C@@H]2[C@@H](CO)Nc3ccc(-c4cccc(F)c4)cc3[C@@H]21	none (no result: Vif imaging)
O=C(Nc1nnc(S(=O)(=O)N2CCCCCC2)s1)c1ccccc1Br	none
O=C(NC[C@@H]1N[C@@H](CO)[C@H]1c1ccc(C2=CCCCC2)cc1)c1ccc(F)cc1	none (no result: Vif imaging)
Cn1cnc(S(=O)(=O)N2C[C@H](O)COC[C@H]3O[C@@H](CC(=O)NCc4cccc(F)c4)CC[C@@H]32)c1	none (no result: Vif imaging)
Cc1ccccc1-c1ccc2c(c1)O[C@H](CN(C)CC1CC1)[C@H](C)CN([C@H](C)CO)S2(=O)=O	FGF22 binding-1 1.5 (no result: Vif imaging) | FGF22 binding-2 inactive | SYPRO no-protein inactive
COCCNC(=O)c1cc2c(c(-c3cccc(C#CCN(C)C)c3)n1)[C@H](CCO)N(S(=O)C(C)(C)C)C2 (stereo partly drawn)	none (no result: Vif imaging, CFTR F508del cor)
CCC(C)NC(=O)C1CCCN1S(=O)(=O)c1ccc(Cl)cc1 (stereo not drawn)	none (no result: Vif imaging)
CC=Cc1ccc2n(c1=O)C[C@@H]1[C@@H](CO)[C@H](C(=O)Nc3nccs3)N(Cc3ccccc3F)[C@H]21 (mixture of isomers)	none (no result: Vif imaging)
C[C@H](CO)N1C[C@H](C)[C@@H](CN(C)Cc2ccc(C(=O)O)cc2)Oc2cc(C#CCC3CCCC3)ccc2S1(=O)=O	none (no result: Vif imaging)
CCCNC(=O)C[C@@H]1CC[C@H]2[C@@H](COC[C@H](O)CN2CC2CCCCC2)O1	none (no result: Vif imaging)
CO[C@@H]1CC[C@H]2CCN(C)C(=O)CCCN(C)C(=O)c3cccc(C#N)c3OC[C@@H]1O2	none (no result: Vif imaging, CFTR F508del cor)
O=C(Cc1c[nH]c2ccccc12)N1CCN(S(=O)(=O)c2cccc(Cl)c2Cl)CC1	FGF22 binding-1 2.9 | FGF22 binding-2 inactive | SYPRO no-protein inactive
O=C(N/N=C/c1ccncc1)c1cc(C2CC2)nc2ccccc12	none (no result: CFTR F508del cor, FGF22 binding-1)
O=C(C1CC1)N1CC2(C1)[C@@H](c1ccccc1)[C@@H](CO)N2Cc1ccc(Cl)cc1	none (no result: Vif imaging)
COc1cccc(C(=O)N2C[C@H]3[C@@H](c4ccccc42)[C@H](CO)N3C(C)=O)c1	none (no result: Vif imaging)
CN(C)S(=O)(=O)n1cnc([C@@H]2[C@@H]3C(=O)OC[C@@H]3C[C@]23N=CN(Cc2ccccc2)C3=O)c1	FGF22 binding-1 29 | FGF22 binding-2 inactive | SYPRO no-protein inactive
CCC(=O)Nc1ccc2c(c1)OC[C@@H](C)N(C(=O)NC(C)C)C[C@H](C)[C@H](OC)CN(C)C2=O	none (no result: Vif imaging)
C[C@@H]1CN([C@@H](C)CO)S(=O)(=O)c2ccc(-c3ccc(F)cc3)cc2O[C@@H]1CN(C)C(=O)Nc1ccccc1F	FGF22 binding-1 1.7 (no result: Vif imaging) | FGF22 binding-2 inactive | SYPRO no-protein inactive
O=C(C[C@@H]1CC[C@H]2[C@@H](COC[C@@H](O)CN2Cc2cc(F)ccc2F)O1)NCc1ccc(F)cc1	FGF22 binding-1 2.4 (no result: Vif imaging) | FGF22 binding-2 inactive | SYPRO no-protein inactive
CC(=O)N1[C@@H]2c3ccc(C4=CCCC4)c(=O)n3C[C@H]1[C@H](CO)[C@H]2C(=O)N[C@@H](C)c1ccccc1	none (no result: Vif imaging, FGF22 binding-1)
Cc1ccccc1C(=O)Nc1nnc(S(=O)(=O)N2CCCCC2)s1	FGF22 binding-1 17 | FGF22 binding-2 inactive | SYPRO no-protein inactive
O=C(C[C@@H]1C[C@H]2c3cc(NC(=O)NC4CCCC4)ccc3O[C@H]2[C@H](CO)O1)NCc1ccc(Cl)cc1	none (no result: Vif imaging)
O=C(NC1CCCC1)N1CC(=O)N2[C@H](CO)[C@H](c3ccc(C4=CCCC4)cc3)[C@@H]2C1	none (no result: Vif imaging, FGF22 binding-1)
O=C(C[C@@H]1C=C[C@H](NC(=O)Nc2cc(F)ccc2F)[C@@H](CO)O1)NCc1ccc2c(c1)OCO2	none (no result: Vif imaging)
COc1ccccc1CNC(=O)C[C@H]1CC[C@@H]2[C@H](COC[C@H](O)CN2C(=O)Nc2ccc(Cl)cc2)O1	FGF22 binding-1 17 (no result: Vif imaging) | FGF22 binding-2 inactive | SYPRO no-protein inactive
CO[C@H]1CN(C)C(=O)c2cc(NC(=O)Nc3cc(Cl)cc(Cl)c3)ccc2OC[C@@H](C)NC[C@H]1C	none (no result: Vif imaging, FGF22 binding-1)
Cc1oc(C(=O)O)cc1COc1ccc2c(C)cc(=O)oc2c1	none (no result: CFTR F508del cor, FGF22 binding-1)
COc1cccc(C#Cc2cnc3c(c2)C(=O)N([C@H](C)CO)C[C@@H](C)[C@H](CN(C)C(=O)C2CC2)O3)c1	none (no result: Vif imaging)
O=C(C1CCOCC1)N1CC2(C1)[C@@H](c1ccccc1)[C@@H](CO)N2CCC(F)(F)F	none (no result: Vif imaging, FGF22 binding-1)
CC(C)NS(=O)(=O)c1ccc(OCC(=O)NC(C)c2ccccc2)cc1 (stereo not drawn)	none
C[C@@H](NC(=O)C[C@H]1C[C@H]2c3cc(NC(=O)c4ccc5c(c4)OCO5)ccc3O[C@H]2[C@@H](CO)O1)c1ccccc1	none (no result: Vif imaging)
C=CCC[C@@H](Cc1ccc(F)cc1)C(=O)OC[C@@H](NC(=O)[C@@H](CC=C)CC(=O)N[C@@H](CO)Cc1ccccc1)C(C)(C)C	none
O=C1NCC(COc2cccc3ccccc23)O1 (stereo not drawn)	none
C[C@H]1CN([C@@H](C)CO)S(=O)(=O)c2ccc(-c3cccc(F)c3)cc2O[C@H]1CN(C)C(=O)Nc1cc(F)ccc1F	FGF22 binding-1 1.4 (no result: Vif imaging) | FGF22 binding-2 inactive | SYPRO no-protein inactive
Cn1cnc(S(=O)(=O)N2C[C@H](O)COC[C@@H]3O[C@@H](CC(=O)NCc4ccc(F)cc4)CC[C@H]32)c1	FGF22 binding-1 3.0 (no result: Vif imaging) | FGF22 binding-2 inactive | SYPRO no-protein inactive
O=C(C[C@@H]1CC[C@@H]2[C@H](COC[C@@H](O)CN2C(=O)Nc2cccc(Cl)c2)O1)NCC1CCCCC1	FGF22 binding-1 14 (no result: Vif imaging) | FGF22 binding-2 inactive | SYPRO no-protein inactive
C[C@H]1CN([C@@H](C)CO)C(=O)c2c(c3ccccc3n2C)-c2ccccc2CO[C@H]1CN(C)Cc1ccc2c(c1)OCCN2C	none (no result: Vif imaging)
C[C@@H]1CCCCO[C@@H](CN(C)Cc2ccc3c(c2)OCO3)[C@@H](C)CN([C@H](C)CO)C(=O)c2cc(NC(=O)CCC(F)(F)F)ccc2O1	none (no result: Vif imaging)
CN(C)CCCNC(=O)C[C@H]1C=C[C@@H](NS(=O)(=O)c2ccccc2)[C@H](CO)O1	none (no result: Vif imaging)
O=C(C[C@H]1CC[C@@H]2[C@H](COC[C@@H](O)CN2Cc2nccs2)O1)NCc1ccccc1F	FGF22 binding-1 6.6 (no result: Vif imaging) | FGF22 binding-2 inactive | SYPRO no-protein inactive
C[C@H]1CN([C@@H](C)CO)C(=O)c2cc(NS(C)(=O)=O)ccc2O[C@@H]1CN(C)Cc1ccc(Oc2ccccc2)cc1	none (no result: Vif imaging)
Cc1ccc(Cl)cc1N1CCN(C(=O)Cc2c(C(=O)O)[nH]c3ccc(Cl)cc23)CC1	FGF22 binding-1 7.4 | FGF22 binding-2 inactive | SYPRO no-protein inactive
C[C@H](CO)N1C[C@H](C)[C@H](CN(C)C(=O)c2ccccc2F)Oc2cc(-c3ccccc3)ccc2S1(=O)=O	none (no result: Vif imaging, FGF22 binding-1)
C[C@@H]1CN([C@@H](C)CO)C(=O)c2cccc(NS(=O)(=O)c3cccs3)c2O[C@@H]1CN(C)Cc1ccc2c(c1)OCO2	none (no result: Vif imaging)
N#C[C@@H]1[C@H](c2ccc(-c3cccnc3)cc2)[C@H](CO)N1C(=O)Nc1ccc(F)cc1	FGF22 binding-1 2.7 (no result: Vif imaging) | FGF22 binding-2 inactive | SYPRO no-protein inactive
O=C(CC1CC1)N1CC2(C1)[C@@H](c1ccccc1)[C@@H](CO)N2S(=O)(=O)Cc1ccccc1	FGF22 binding-1 1.3 (no result: Vif imaging) | FGF22 binding-2 inactive | SYPRO no-protein inactive
CCOC(=O)c1ccccc1NC(=O)COC(=O)C1CC(=O)N(CCc2ccccc2)C1 (stereo not drawn)	none
